# Shiga toxin inh – Shiga toxin inhibition. Vero cells, Shiga toxin protein synthesis inhibition reporter. inhibition, % at 38.7 µM. 290,000 compounds, 9.2% hits. AID 2315; in the data active means inhibition mostly above about 28%, no sharp cut-off; inactive means mostly below about 43%; further: 0% is about no effect
# LmPK inh – blocks Leishmania mexicana pyruvate kinase activity. purified LmPK, Kinase-Glo ATP luminescence, 1 h. Potency, µM (doses to about 57.5 µM), for inactives: at the top dose activity change, negative = inhibition, actives largely listed as inhibitors. 290,000 compounds, 0.37% hits. Q27686; further: potency means the concentration at half of the fitted maximal effect; on the % scale 0 is the no-effect control and ±100 the full control effect
# Target sequence (Q27686 whole entry, looked up): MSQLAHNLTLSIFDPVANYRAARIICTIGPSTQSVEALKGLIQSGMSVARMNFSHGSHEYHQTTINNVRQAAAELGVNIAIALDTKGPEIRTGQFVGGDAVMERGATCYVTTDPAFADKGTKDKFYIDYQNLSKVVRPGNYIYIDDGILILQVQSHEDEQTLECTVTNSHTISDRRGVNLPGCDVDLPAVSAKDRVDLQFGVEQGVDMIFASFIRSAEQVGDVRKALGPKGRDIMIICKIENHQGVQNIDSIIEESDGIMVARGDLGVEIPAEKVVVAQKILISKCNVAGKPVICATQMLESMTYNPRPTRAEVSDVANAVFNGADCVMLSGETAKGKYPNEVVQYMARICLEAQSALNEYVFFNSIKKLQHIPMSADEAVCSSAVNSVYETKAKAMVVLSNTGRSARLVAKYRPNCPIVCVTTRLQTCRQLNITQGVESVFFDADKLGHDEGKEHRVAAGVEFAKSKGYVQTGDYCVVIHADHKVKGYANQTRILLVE
#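 qHTS format; LmPK 0.1 nM; substrates PEP 0.5 mM and ADP 0.1 mM. One-hour room-temperature incubation, then coupled luciferase luminescence; 0.5 nM enzyme wells mark activation.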
# TbPYK inhibitor – inhibitors of Trypanosoma brucei pyruvate kinase; 410,000 compounds, 0.12% hits; Q57TT1; Potency, µM (top dose mostly 76.8 µM), inactives show top-dose activity, negative = inhibition, hits mostly inhibitors; AID 624173; TbPYK enzyme, Kinase-Glo Plus ATP luminescence, 45 min; further: potency means the concentration at half of the fitted maximal effect; on the % scale 0 is the no-effect control and ±100 the full control effect; nearly all actives have a fitted effect of over 50% in size
#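 Luminescent Kinase-Glo Plus end-point after 45 min room-temperature reaction of T. brucei pyruvate kinase started with 130 uM ADP (final). Buffer TEA 50 mM pH 7.2 with KCl, MgCl2, BSA, Tween-20; titration-based qHTS with fitted concentration-effect curves.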
# RE007 growth inh – less growth of the S. pombe RE007 Vpr strain | S. pombe RE007 Vpr strain, BacTiter-Glo ATP luminescence, 24 h | Potency, µM (highest dose often 92.2 µM), without a hit: top-dose activity change, negative = less growth, most hits filed as inhibitors | 360,000 compounds, 0.21% hits; active means well fitted falling curve with a large enough effect; inconclusive means small, poorly fitted or top-dose-only effect; inactive means no such curve, though single readings can be large or run the other way; further: potency means the concentration at half of the fitted maximal effect; on the % scale 0 is the no-effect control and ±100 the full control effect; nearly all actives have a fitted effect of over 50% in size
#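 Fission yeast RE007 carrying one integrated HIV-1 vpr copy, seeded at OD 0.01 in PMG+AL medium with 23 nL pinned compound. Grown 24 h at 30 degrees; viability read by BacTiter-Glo luminescence after 5 min.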
# Giardia FBPA inh – Giardia lamblia aldolase inhibition; A8B2U2; purified Giardia FBPA; 290,000 compounds, 0.71% hits; Potency, µM (series often up to 59.6 µM), for inactives: at the highest dose activity, negative = inhibition, most hits filed as inhibitors; further: potency means the concentration at half of the fitted maximal effect; on the % scale 0 is the no-effect control and ±100 the full control effect; nearly all actives have a fitted effect of over 55% in size
#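 40 nM FBPA preincubated 10 min at RT with compound (up to 57.5 uM final), then substrate plus GAPDH/TPI/NAD/arsenate coupling and diaphorase/resazurin added. Fluorescence read after 20 min at RT, 525/598 nm.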
# CHX counter – affects cycloheximide protein synthesis inhibition readout, counter-screen; cell reporter, cycloheximide protein synthesis inhibition counterscreen; max response, %; 300,000 compounds, 12% hits; in the data active means max response mostly above about 13%, no sharp cut-off; inactive means mostly below about 14%; further: read at 38.3 µM for the half of the compounds with a filed dose; 0% is about no effect
# * marks the source's active call; other numbers are inactive results; u = inconclusive; x = no result given; [ ] = remark or other dose. This excerpt belongs to a sample that is enriched for hits. Unless noted, the call rests on the fitted dose curve; in most records, active means well fitted curve in the direction sought with a large enough effect; inconclusive means small, poorly fitted or top-dose-only effect, or another doubt; inactive means no such curve, though single readings can be large; an effect the other way counts as inactive or inconclusive.
SMILES,Shiga toxin inh,LmPK inh,TbPYK inhibitor,RE007 growth inh,Giardia FBPA inh,CHX counter
O=C(OCC(=O)N1CCCC1)c1ccc(OC(F)(F)F)cc1,70,9%,-3%,0%,0%,22*
Clc1ccc2c(c1)CNc1c(ncnc1N1CCOCC1)O2,-14,-2%,-2%,-7%,1%,12*
CC(C)c1ccc(NC(=O)c2ccccc2NC(=O)C2CC=CCC2C(=O)O)cc1 (configuration not stated),60*,0%,-3%,-11%,x,33*
CCN(CC)c1ccc(/C=C(\C#N)C(N)=O)cc1,71,-2%,4%,22%,1%,29*
O=C(Oc1ccc(/C=N/NC(=O)c2ccccc2F)cc1)c1ccccc1,83*,-2%,-8%,3%,-7%,27*
CC(=O)c1ccc(N2CCC(C)CC2)c(F)c1,41,-8%,-1%,-24%,4%,29*
CCOC(=O)c1ccc(NC(=O)c2cc3c(s2)CCC3)cc1,54*,6%,-4%,-9%,2%,39*
Nc1nc(N)nc(COc2ccccc2)n1,96*,-18%,-2%,-15%,1%,42*
CCCc1cc(=O)[nH]c(SCC(=O)Nc2nc3ccc(OCC)cc3s2)n1,52*,10%,-2%,1%,7%,14*
C/C(=N\NC(=O)c1cccs1)c1ccc(C(=O)O)s1,83*,1%,-5%,-15%,0%,64*
O=C(NCCOCCOCCNC(=O)c1cccnc1)c1cccnc1,38,0%,10%,26%,1%,17*
Cc1noc(C)c1-c1cc(NCc2cccs2)ncn1,x,x,x,x,6%,x
O=C(N/N=C/C1CC2C=CC1C2)c1ccccc1O (configuration not stated),68*,0%,1%,-10%,u,40*
O=C(Oc1cccc(/C=N/Nc2nc(Nc3ccccc3)nc(N3CCOCC3)n2)c1)c1ccco1,23*,2%,-3%,1%,-1%,13*
O=C(COC(=O)C1=COCCO1)Nc1ccc(F)cc1,x,x,0%,-18%,x,x
COc1ccc(-n2cc3c(c2-c2cccc(Br)c2)c(=O)n(C)c(=O)n3C)cc1OC,x,x,-10%,x,x,x
O=C(NC1CCCCC1)c1ccc(COCC(F)(F)F)o1,-13,1%,-4%,-11%,x,10
COC(=O)c1ccc(NC(=S)NN2CCCCC2c2cccnc2)cc1 (configuration not stated),33,2%,4%,-14%,-19%,14*
CC(C)c1ccc(/C=N/NC(=O)C2CCCC2)cc1,88*,-4%,-4%,-2%,-5%,80*
CC(C)CCOc1ccc(C2CC(=O)N(C)C2=O)cc1 (configuration not stated),33,-2%,0%,1%,0%,21*
CCCn1c(SCc2nc3ccccc3s2)n[nH]c1=O,90*,-7%,0%,20%,-14%,53*
O=C(COCc1cc(-c2ccc3c(c2)OCO3)on1)NCc1ccc(F)cc1,x,x,-6%,x,x,x
Cc1ccc(NC(=O)C2CCCN(S(=O)(=O)c3c(C)nn(C)c3C)C2)c(C)c1 (configuration not stated),x,x,-3%,x,x,x
C=CCc1cccc2cc(C(=O)Nc3ccc(F)cc3)c(=O)oc12,0,-7%,-2%,22%,4%,11*
CC(C)c1ccc(NC2CCCN(C(=O)c3cccs3)C2)cc1 (configuration not stated),23*,5%,-15%,-14%,-11%,32*
SMILES,Shiga toxin inh,LmPK inh,TbPYK inhibitor,RE007 growth inh,Giardia FBPA inh,CHX counter
Cc1ccc(-n2nc3c(n2)/C(=N/O)CC/C3=N\O)cc1,48*,14µM*,-14%,u,-1%,44*
COCC(=O)Nc1nc2ccc(S(C)(=O)=O)cc2s1,108*,-7%,-1%,11%,-4%,40*
CCN(CC)C(=O)Oc1ccc2c(=O)c(-c3ccccc3)coc2c1,85*,-19%,-11%,1%,-1%,50*
Cc1cccc2c1OCC/C2=N\NC(=O)COc1ccccc1Cl,63*,0%,1%,12%,3%,21*
CCC(C)NC(=O)c1cc2c(=O)[nH]c3ccc(C)cc3c2s1 (configuration not stated),-3,-2%,-9%,-9%,1%,-2
Cn1c(NC(=O)c2ccco2)c(-c2ccccc2)c(=O)c2ccccc21,-15,4%,-8%,15%,-19%,4
COc1ccc(OCc2cc(/C=N\NC(=O)c3ccccc3)ccc2OC)cc1,72*,-9%,5%,-9%,x,33*
Cc1cccc(N2CCN(C(=O)c3c(C)oc4ncnc(N5CCOCC5)c34)CC2)c1C,x,x,0%,x,x,x
Cc1sc2c(c1C)c(=O)n(CCc1ccccc1)c(=O)n2Cc1ccc(C(C)(C)C)cc1,x,x,6%,x,x,x
Cc1ccc(N/N=C(\C#N)C(N)=S)cc1C,20,2%,-4%,5%,u,9
COc1cc(NC(=O)CSc2nc(C)c(C(=O)Nc3ccccc3)c(-c3ccc(OC)c(OC)c3)c2C#N)c(OC)cc1Cl,x,x,-25%,x,x,x
O=C(N/N=C1\CC2CC=CC12)c1ccccc1Cl (configuration not stated),85*,2%,1%,-7%,3%,21*
CCOC(=O)N1CCC(=NNc2nc(C)cc(=O)[nH]2)CC1,42*,2%,1%,1%,-29%,2
CC1(C)C2(C#N)C(=O)NC(=O)C12C#N (configuration not stated),x,x,-4%,-3%,x,x
O=C(CSc1nnc(-c2ccc(O)cc2)o1)Nc1ccccc1Br,76*,-1%,-1%,0%,4%,28*
Nc1ccccc1N=Cc1ccc(-c2cccc(Cl)c2)o1,76*,6%,12%,u,-17%,29*
COc1ccc(-c2nc3c(c4c2C[C@H](c2ccccc2)OC4)CN(C(=O)NCc2ccco2)CC3)c(C)c1,x,2%[11.5 µM],x,x,3%[12.9 µM],x
COc1ccc(CNC(=O)CCCn2nc(C)c([N+](=O)[O-])c2C)cc1OC,189*,5%,0%,-1%,-2%,47*
O=C(CCCOc1ccc(Cl)cc1Cl)Nc1ccccn1,55*,1%,-7%,1%,3%,15
O=C(C(=NNc1ccccc1)c1ccccc1)c1ccccc1,x,x,1%,-11%,x,x
N=C1SCC(=O)N1c1ccccc1Cl,-9,-6%,4%,6%,-10%,-1
CCOc1ccccc1NC(=O)C(=O)CC(=O)c1ccc(OC)cc1,6,-3%,-1%,-13%,-19%,1
O=C(c1ccccc1)n1nc(-c2ccco2)nc1NCc1cccs1,x,x,-10%,x,x,x
COc1ccc(NC(=O)CSc2nc3ncccc3[nH]2)cc1OC,28,0%,x,0%[3.69 µM],-15%,-2
CCCn1cnc2cc(NC(=O)c3cccs3)ccc21,51,-17%,-6%,-14%,-5%,29*
CC1(c2ccc3ccccc3c2)NC(=O)N(CC(=O)N2CCCC(C(F)(F)F)C2)C1=O (configuration not stated),x,x,-8%,7%,x,x
O=C(Cc1nnc(NC(=O)Nc2ccccc2)s1)Nc1ccccc1,-2,5%,-1%,-5%,1%,-2
CC(=O)c1cccc(N(C(=O)c2ccco2)C(C(=O)NC2CCCC2)c2ccccc2F)c1 (configuration not stated),30,0%,5%,-2%,-2%,10
